Results on 39 compounds are retold here after PubChem BioAssay (NCI).

Structures are written as SMILES. “And” between values parts separate entries of the source, which are not always exact repeats. Identical values can stand only once. Compounds without any hit were thinned out: in the full panel of roughly 83,000, 20% have a hit.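 Assay: single dose, 48 h. Readout: percent growth (0 = no net growth; negative = cell death). Active: <10.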 Unmarked numbers belong to inactive results. The source made the active and inactive calls.

The assay relates to MDA-MB-468 breast. Nature of the assay: NCI-60 one-dose screen, 48 h (100 = growth as untreated, 0 = no growth, -100 = all killed). The settings on record: 10 µM unless noted.
`O=C(NC1CCCCC1)C(c1cccs1)N(CCc1ccccc1)C(=O)c1ccco1` (centres undefined): the growth is 94.1%.
Take `Brc1cccc(-c2nc(-c3ccc4c(c3)OCCO4)co2)c1`: the growth was 34.9% [25 µM].
In the case of `CCCCCCCCCCCC1=NC(C)(C)CN1CC(C)O` (centres undefined), the growth was 10%.
As to `O=C1CC2C=CCN2C=C1NC(=O)c1ccccc1` (centres undefined), the growth is 98.9%.
Turning to `COc1ccc2nc(-c3ccc(OC)c(OC)c3)cc(-c3nnc(SCC(=O)Nc4ccc(C(C)=O)cc4)o3)c2c1`, the growth is 103%.
With `NS(=O)(=O)c1ccc(CCN2C(=O)C3C(C2=O)C2(Cl)C(Cl)=C(Cl)C3(Cl)C2(Cl)Cl)cc1` (centres undefined), the growth was 109%.
With `CN(Cc1ccccc1)S(=O)(=O)/N=C1\NC(=O)NC1=C(Cl)Cl`, the growth was 22.3%.
As to `COc1ccc2cc(-c3ccc(-c4ccc(C(=N)N)s4)s3)ccc2c1`, the growth is -51.7% (active).
In the case of `N#Cc1nn(-c2ccccn2)c(N)c1C#N`, the growth is 116%.
Turning to `CCOC(OCC)c1cnc2nc(NC(C)=O)[nH]c(=O)c2n1`, the growth is 109%.
Regarding `S=C(c1cccs1)N1CCN(c2cccc(Cl)c2)CC1`, the growth was 85.8%.
Regarding `O=C(/C=C/c1ccccc1)c1cccs1`, the growth is 80.2%.
For `CN1C[C@@H](c2ccc(Cl)cc2)[C@]2(NC(=S)N(c3ccc(F)c(Cl)c3)C2=O)[C@@]12C(=O)NC1C=CC(Cl)=C[C@H]12` (some centres undefined), the growth is 48.8%.
For `CN(CC(=O)O)c1ccc(/C=C/c2ccnc3ccccc23)cc1`, the growth is -0.654% (active).
On to `COC(=O)c1c2c(c(C)[n+]([O-])c1C)C(=O)C(NCc1ccc(OC)cc1)=CC2=O`, for which the growth is -6.29% (active).
With `Nc1c(S(=O)(=O)O)cc(Br)c2c1C(=O)c1ccccc1C2=O`, the growth is 102% and 107%.
Take `C=C1C(=O)O[C@H]2[C@H]1CC/C(COC(=O)/C=C/C(=O)OC/C1=C/CC[C@@]3(C)O[C@H]3[C@H]3OC(=O)C(=C)[C@@H]3CC1)=C\CC[C@@]1(C)O[C@@H]21`: the growth is -5.97% (active).
`N#C/C(=C\c1cccc2c1OCO2)C(=O)Nc1sc2c(c1C#N)CCCC2`: the growth was 100%.
Turning to `COc1ccc([N+](=O)[O-])c(/C=C/C(=O)c2ccccn2)c1`, the growth was 74.4%.
For `S=C1SCN(CCc2ccccc2)CN1CCc1ccccc1`, the growth was 9.02% (active).
With `CCC(C)CC(C)C(=O)c1c(O)ccn(OC)c1=O` (centres undefined), the growth is 69.4%.
Next, `Cn1ccnc1C(=O)/C=C/c1ccc(CC(=O)Nc2cc(F)c(F)c(F)c2)cc1`: -23.4% (active).
Next, `CCOc1cccc(/C=N/NC(=O)Cc2ccc(Nc3ccnc(C(F)(F)F)c3)cc2)c1O`: 1.86% (active); `Cc1cccc(-n2c(C)nc3ccc(NC(=O)NCCCl)cc3c2=O)c1`: 92.7%; `CC(=O)O[C@H]1CC[C@]2(C)[C@H]3C(=O)C=C4[C@@H]5C[C@](C)(C(=O)N6CCCNCC6)CC[C@]5(C)CC[C@@]4(C)[C@]3(C)CC[C@H]2C1(C)C`: -85.2% (active).
As for `CCN1CCN(CC(=O)Nc2nc3ccc(NCc4ccc(Cl)cc4)cc3s2)CC1`, the growth was 47.8%.
As to `C=C1CC[C@@H]2[C@](C)(COC(C)=O)[C@H](OC(C)=O)CC[C@@]2(C)[C@@H]1CC(Nc1ccc(S(=O)(=O)Nc2nccs2)cc1)C1=CCOC1=O` (some centres undefined), the growth is -59.9% (active).
In the case of `Cc1[nH]c(N=Nc2ccccc2)nc1N=Nc1ccccc1`, the growth was 24.1%.
Next, `COc1cccc2c1C(=O)c1c(O)c3c(c(O)c1C2=O)C[C@](O)(C(=O)CO)C[C@H]3O[C@@H]1C[C@@H](NC(=O)CCCN(C)C2(c3ccc(F)cc3)CC3CCC2C3)[C@H](O)[C@@H](C)O1` (some centres undefined): -82.4% (active); `C=C1C(=O)O[C@H]2[C@H]1CC/C(COC(=O)NCC(=O)Nc1ccc(OC)c(C(N)=O)c1O)=C\CC[C@@]1(C)O[C@@H]21`: 8.85% (active).
As to `O=C(CN1C(=O)NC2NC(=O)NC21)N/N=C/c1cccc([N+](=O)[O-])c1` (centres undefined), the growth was 97.6%.
For the compound `COc1ccc(C(=O)CC#N)cc1`, the growth is 103%.
With `CNc1ccc(-c2cc(=O)oc3ccc(Cl)cc23)cc1`, the growth is 39.5%.
For `CN1C2CCC1/C(=C\c1ccc(Cl)cc1)C(=O)/C2=C/c1ccc(Cl)cc1`, the growth was 59.1%.
The result for `O=C1CCC(N2C(=O)c3cccc(NCCOCCOCCNC(=O)c4cc5c(o4)C(=O)c4ccccc4C5=O)c3C2=O)C(=O)N1` (centres undefined) reads -41.6% (active).
`CC(C)(C)OC(=O)CN1CCc2c(sc3ncnc(N/N=C/c4ccccc4Br)c23)C1`: the growth was 88.5%.
As for `N#C/C(=C/N1C(=O)/C(=C/c2ccc([N+](=O)[O-])cc2)SC1=S)c1nc2ccccc2s1`, the growth is 84%.
Next, `O=C(O)COc1ccc([N+](=O)[O-])cc1Cl`: 104%; `COc1ccc2[nH]c(-c3ccccc3)cc2c1`: 96.9%.
